Experimental data from PubChem BioAssay (NCATS).
Inconclusive results are not listed. The source made the active and inactive calls. Calls follow the shape of the dose curve; as a rule, active = well fitted curve in the direction sought with a large enough effect; inconclusive = small, poorly fitted or top-dose-only effect, or another doubt; inactive = no such curve, though single readings can be large; an effect the other way counts as inactive or inconclusive.

Tests used:
HACAT = experiment: qHTS assay to identify novel small-molecules to repurpose for Merkel cell carcinoma treatment (AID 1296009); conditions: MCC and control cell lines, CellTiter-Glo viability, 72 h; at 44.8 µM (top of the series) unless noted; also: nearly all actives have a fitted effect of over 60% in size
In short: (§1)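 Cells exposed to NPC (8-point) and MIPE (11-point) compound dilutions for 72 hr at 37 degree celsius; viability read by CellTiter-Glo luminescence, normalized to no-cell and DMSO in-plate controls.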

HEK293T [1] = experiment: as above; conditions: MCC and control cell lines, CellTiter-Glo viability, 72 h; series mostly up to 44.8 µM
In short: as §1

MCC-13 = experiment: as above; conditions: MCC and control cell lines, CellTiter-Glo viability, 72 h; series mostly up to 46 µM
In short: as §1

MCC-26 = experiment: as above; conditions: MCC and control cell lines, CellTiter-Glo viability, 72 h; series mostly up to 46 µM
In short: as §1

MKL-1 = experiment: as above; conditions: MCC and control cell lines, CellTiter-Glo viability, 72 h; series mostly up to 46 µM
In short: as §1

UISO = experiment: as above; conditions: MCC and control cell lines, CellTiter-Glo viability, 72 h; series mostly up to 46 µM
In short: as §1

WaGa = experiment: as above; conditions: MCC and control cell lines, CellTiter-Glo viability, 72 h; series mostly up to 46 µM
In short: as §1

MKL-2 = experiment: as above; conditions: MCC and control cell lines, CellTiter-Glo viability, 72 h; series mostly up to 46 µM
In short: as §1

NIH3T3 = experiment: as above; conditions: MCC and control cell lines, CellTiter-Glo viability, 72 h; at 44.8 µM (top of the series) unless noted
In short: as §1

C33A = experiment: Primary qHTS to identify gynecologic anti-cancer compounds using libraries of approved drugs and bioactive compounds (AID 1345084); conditions: Gynecologic cancer cell panel viability, ATPlite luminescence, 48 h; series mostly up to 57.5 µM; also: nearly all actives have a fitted effect of over 55% in size
In short: (§2)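 Cells, 1,000 per well, were allowed to settle for 16 h at 37 C before compound addition. Five concentrations were tested for 48 h, and viability was read by ATPlite luminescence after 15 min at room temperature.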

CASKI = experiment: as above; conditions: Gynecologic cancer cell panel viability, ATPlite luminescence, 48 h; series mostly up to 57.5 µM
In short: as §2

Es-2 = experiment: as above; conditions: Gynecologic cancer cell panel viability, ATPlite luminescence, 48 h; series mostly up to 57.5 µM
In short: as §2

HeLa = experiment: as above; conditions: Gynecologic cancer cell panel viability, ATPlite luminescence, 48 h; series mostly up to 57.5 µM
In short: as §2

Hek293T [2] = experiment: as above; conditions: Gynecologic cancer cell panel viability, ATPlite luminescence, 48 h, control line for the selectivity index; series mostly up to 57.5 µM
In short: as §2

JEG-3 = experiment: as above; conditions: Gynecologic cancer cell panel viability, ATPlite luminescence, 48 h; series mostly up to 57.5 µM
In short: as §2

OV90 = experiment: as above; conditions: Gynecologic cancer cell panel viability, ATPlite luminescence, 48 h; series mostly up to 57.5 µM
In short: as §2

PA-1 = experiment: as above; conditions: Gynecologic cancer cell panel viability, ATPlite luminescence, 48 h; series mostly up to 57.5 µM
In short: as §2

SKOV3 = experiment: as above; conditions: Gynecologic cancer cell panel viability, ATPlite luminescence, 48 h; series mostly up to 57.5 µM
In short: as §2

Tov-21-G = experiment: as above; conditions: Gynecologic cancer cell panel viability, ATPlite luminescence, 48 h; series mostly up to 57.5 µM
In short: as §2

Tov112D = experiment: as above; conditions: Gynecologic cancer cell panel viability, ATPlite luminescence, 48 h; series mostly up to 57.5 µM
In short: as §2

Measured: Potency
Potency is read from the fitted curve at half-maximal effect.

COC(=O)[C@@H]1[C@H]2C[C@@H]3c4[nH]c5ccccc5c4CCN3C[C@@H]2CC[C@@H]1O
inactive: HACAT | HEK293T [1] | MCC-13 | MCC-26 | MKL-1 | UISO | WaGa

Oc1cc2c(cc1O)C1c3ccc(O)c(O)c3OCC1(O)C2 (configuration not stated)
inactive: HACAT | MCC-13 | MCC-26 | MKL-1 | MKL-2 | NIH3T3 | UISO | WaGa

COC(=O)C=CC(=O)OC
inactive: HACAT | HEK293T [1] | MCC-13 | MCC-26 | MKL-1 | MKL-2 | UISO

CC1(C)O[C@@H]2C[C@H]3[C@@H]4CCC5=CC(=O)C=C[C@]5(C)[C@@H]4[C@@H](O)C[C@]3(C)[C@]2(C(=O)CO)O1
not listed: NIH3T3
inactive: all other assays above

C=C(C)[C@@H]1CC[C@]2(C)CC[C@]3(C)[C@H](CC[C@@H]4[C@@]5(C)CC[C@H](O)C(C)(C)[C@H]5CC[C@]43C)[C@@H]12
inactive: HACAT | HEK293T [1] | MCC-13 | MCC-26 | MKL-1 | MKL-2 | NIH3T3 | UISO | WaGa

C[C@H]1C[C@H]2[C@@H]3CCC4=CC(=O)C=C[C@]4(C)[C@@H]3C(=O)C[C@]2(C)[C@@]1(O)C(=O)CO
inactive: HACAT | MCC-13 | MCC-26 | MKL-1 | MKL-2 | NIH3T3 | UISO | WaGa

Nc1nc2c(c(=O)[nH]1)N(C=O)[C@H](CNc1ccc(C(=O)N[C@@H](CCC(=O)O)C(=O)O)cc1)CN2
inactive: HACAT | MCC-13 | MCC-26 | MKL-1 | MKL-2 | NIH3T3 | UISO | WaGa

CC[C@H]1OC(=O)[C@H](C)[C@@H](O[C@H]2C[C@@](C)(OC)[C@@H](O)[C@H](C)O2)[C@H](C)[C@@H](O[C@@H]2O[C@@H](C)C[C@H](N(C)C)[C@@H]2O)[C@](C)(O)C[C@@H](C)C(=O)[C@H](C)[C@@H](O)[C@]1(C)O
inactive: HACAT | MCC-13 | MCC-26 | MKL-1 | MKL-2 | NIH3T3 | UISO | WaGa

COc1cc(OC)c(NC(=O)Nc2cc(C)on2)cc1Cl
inactive: HACAT | MCC-13 | MCC-26 | MKL-1 | MKL-2 | UISO | WaGa

CCCCOc1ccc(C(=O)Nc2ccc(F)cc2F)cc1
not listed: HEK293T [1] | Hek293T [2] | SKOV3
inactive: all other assays above

CC(=O)C1=C(O)C=C2Oc3c(C(C)=O)c(O)c(C)c(O)c3C2(C)C1=O (configuration not stated)
inactive: HACAT | HEK293T [1] | MCC-13 | MCC-26 | MKL-1 | MKL-2 | NIH3T3 | UISO | WaGa

Cc1ccc(O)c(C(CCN(C(C)C)C(C)C)c2ccccc2)c1 (configuration not stated)
inactive: HACAT | MCC-13 | MCC-26 | MKL-1 | MKL-2 | NIH3T3 | UISO | WaGa

Cc1cc(-c2nnc3n2CCCCC3)c(C)n1-c1ccccc1
active: MKL-2 20.9 µM
inactive: HACAT | MCC-13 | MCC-26 | MKL-1 | UISO

Nc1cccc2c1C(=O)N(C1CCC(=O)NC1=O)C2=O (configuration not stated)
inactive: HACAT | MCC-13 | MCC-26 | MKL-1 | MKL-2 | UISO | WaGa

CC1(C)[C@H](O[C@H]2O[C@H](C(=O)O)[C@@H](O)[C@H](O)[C@H]2O[C@@H]2O[C@H](C(=O)O)[C@@H](O)[C@H](O)[C@H]2O)CC[C@@]2(C)[C@H]1CC[C@]1(C)[C@H]2C(=O)C=C2[C@H]3C[C@@](C)(C(=O)O)CC[C@]3(C)CC[C@]21C
inactive: HACAT | MCC-13 | MCC-26 | MKL-1 | MKL-2 | NIH3T3 | UISO | WaGa

COc1cc(CCc2cc(NC(=O)c3ccc(N4C[C@@H](C)N[C@@H](C)C4)cc3)n[nH]2)cc(OC)c1
active: HEK293T [1] 14.6 µM | UISO 23.5 µM | HeLa 25.1 µM | PA-1 20 µM
inactive: HACAT | MCC-13 | MKL-2 | WaGa | Hek293T [2] | JEG-3

O=C(O)[C@H](CC(=O)N1C[C@@H]2CCCC[C@H]2C1)Cc1ccccc1
inactive: HACAT | MCC-13 | MCC-26 | MKL-1 | MKL-2 | NIH3T3 | UISO | WaGa

OC[C@H]1OC(O)C[C@@H](O)[C@H]1O (some centres not stated)
inactive: HACAT | HEK293T [1] | MCC-13 | MCC-26 | MKL-1 | MKL-2 | NIH3T3 | UISO | WaGa

COc1ccc(CCC(=O)c2c(O)cc(O[C@@H]3O[C@H](CO)[C@@H](O)[C@H](O)[C@@H]3O[C@@H]3O[C@@H](C)[C@H](O)[C@@H](O)[C@@H]3O)cc2O)cc1O
inactive: HACAT | MCC-13 | MCC-26 | MKL-1 | MKL-2 | NIH3T3 | UISO | WaGa

C[C@H](CCC(=O)O)[C@H]1CC[C@H]2[C@@H]3[C@H](O)C[C@@H]4C[C@H](O)CC[C@]4(C)[C@@H]3CC[C@]12C
inactive: HACAT | MCC-13 | MCC-26 | MKL-1 | MKL-2 | NIH3T3 | UISO | WaGa

N#Cc1cc(NC(=O)Nc2nnc(-c3ccncc3)s2)ccc1-c1cn[nH]c1
inactive: HACAT | HEK293T [1] | MCC-13 | MKL-1 | MKL-2 | UISO | WaGa

CN1C(C(=O)Nc2ccccn2)=C(O)c2sc(Cl)cc2S1(=O)=O
inactive: HACAT | HEK293T [1] | MCC-13 | MCC-26 | MKL-1 | UISO | WaGa

NC(=O)c1ncn([C@@H]2O[C@H](CO)[C@@H](O)[C@@H]2O)c1N
inactive: HACAT | MCC-13 | MCC-26 | MKL-1 | MKL-2 | NIH3T3 | UISO | WaGa

C[C@H](O)[C@@H]1C(=O)N2C(C(=O)O)=C(S[C@@H]3CN[C@H](CNS(N)(=O)=O)C3)[C@@H](C)[C@@H]12
not listed: HEK293T [1] | SKOV3
inactive: all other assays above

C[C@]12C=CC(=O)N[C@@H]1CC[C@H]1[C@H]3CC[C@@H](C(=O)Nc4cc(C(F)(F)F)ccc4C(F)(F)F)[C@@]3(C)CC[C@@H]12
inactive: HACAT | MCC-13 | MCC-26 | MKL-1 | MKL-2 | NIH3T3 | UISO | WaGa

O=C(NNC(=O)c1ccc(CNS(=O)(=O)c2ccc(F)c(Cl)c2)cc1)c1ccccc1
inactive: HACAT | MCC-13 | MCC-26 | MKL-1 | MKL-2 | NIH3T3 | UISO | WaGa

OCCN1C[C@H](O)[C@@H](O)[C@H](O)[C@@H]1CO
inactive: HACAT | MCC-13 | MCC-26 | MKL-1 | MKL-2 | UISO | WaGa

Cn1cc(C=CC(=O)c2cccc(F)c2)cc1C=CC(=O)NO
inactive: HACAT | HEK293T [1] | MCC-13 | MCC-26 | MKL-1 | NIH3T3 | UISO

CC(Oc1ccc(O)cc1)(P(=O)(O)O)P(=O)(O)O
inactive: HACAT | HEK293T [1] | MCC-13 | MCC-26 | MKL-1 | MKL-2 | UISO | WaGa

O=C(c1ccc(F)cc1)N1CCC[C@H](c2nc(-c3ccc(F)cc3)no2)C1
inactive: HACAT | MCC-13 | MCC-26 | MKL-1 | MKL-2 | NIH3T3 | UISO | WaGa

CCCc1nc(C(C)(C)O)c(C(=O)O)n1Cc1ccc(-c2ccccc2-c2nn[nH]n2)cc1
inactive: HACAT | HEK293T [1] | MCC-13 | MCC-26 | MKL-1 | MKL-2 | NIH3T3 | UISO | WaGa

COC(=O)[C@@H]1CC2=CC(=O)CC[C@]2(C)[C@@]23O[C@@H]2C[C@@]2(C)[C@H](CC[C@@]24CCC(=O)O4)[C@@H]13
inactive: HACAT | HEK293T [1] | MCC-13 | MCC-26 | MKL-1 | MKL-2 | NIH3T3 | UISO | WaGa

O=C(Nc1ccc(Oc2ccnc3[nH]ccc23)c(F)c1)c1cccn(-c2ccc(F)cc2)c1=O
not listed: HEK293T [1]
inactive: all other assays above

c1coc(CNc2ncnc3nc[nH]c23)c1
inactive: HACAT | HEK293T [1] | MCC-13 | MCC-26 | MKL-1 | MKL-2 | UISO | WaGa

CC1(C)CC(O)CC(C)(C)N1[O]
inactive: HACAT | HEK293T [1] | MCC-13 | MCC-26 | MKL-1 | MKL-2 | UISO | WaGa

Nc1nc(=O)n([C@H]2CSC(CO)O2)cc1F (some centres not stated)
inactive: HACAT | HEK293T [1] | MCC-13 | MCC-26 | MKL-1 | MKL-2 | NIH3T3 | UISO | WaGa
